Values joined by “and” are separate entries in the source; they are usually repeats but may differ in a detail not shown here. Equal values may be shown once. Hit rate of the full screen: of about 5,500 compounds, about 2,000 (36%) were called active. Another 18% or so got no clear call; they are omitted. Rule as the data show it: active = normalized growth mostly below about 0.91 (no sharp cut-off); inconclusive = no clear call, values can overlap the other calls; inactive = mostly above about 0.92. The list shows a part of the results.
Experiment: chemical genetic growth profiling, strain panel (AID 1159580);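 also: tested at 20 µM; growth read once vehicle control cultures reached saturation at 30 °C; 1 = growth at the plate median or of vehicle wells; lower values mean less growth of the strain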
Details: growth OD

Measured: normalized growth

COc1cc(-c2coc3cc(OCc4ccccc4)c(OC)c(O)c3c2=O)cc(O)c1OC
0.778 (active) and 1.02 (inactive): S. cerevisiae deletion strains, locus YJL095W, strain BCK1, stronger effect = lower value
active: S. cerevisiae deletion strains, locus YAL013W, strain DEP1, stronger effect = lower value 0.788 | S. cerevisiae deletion strains, locus YDL035C, strain GPR1, stronger effect = lower value 0.757 | S. cerevisiae deletion strains, locus YDL074C, strain BRE1, stronger effect = lower value 0.764 | S. cerevisiae deletion strains, locus YDL192W, strain arf1, stronger effect = lower value 0.864 | S. cerevisiae deletion strains, locus YDR162C, strain NBP2, stronger effect = lower value 0.714 | S. cerevisiae deletion strains, locus YDR318W, strain mcm21, stronger effect = lower value 0.877 | S. cerevisiae deletion strains, locus YDR502C, strain sam2, stronger effect = lower value 0.901 | S. cerevisiae deletion strains, locus YEL061C, strain CIN8, stronger effect = lower value 0.821 | S. cerevisiae deletion strains, locus YER167W, strain BCK2, stronger effect = lower value 0.879 | S. cerevisiae deletion strains, locus YGL086W, strain mad1, stronger effect = lower value 0.841 | S. cerevisiae deletion strains, locus YGL248W, strain PDE1, stronger effect = lower value 0.787 | S. cerevisiae deletion strains, locus YGR135W, strain pre9, stronger effect = lower value 0.836 | S. cerevisiae deletion strains, locus YHR129C, strain ARP1, stronger effect = lower value 0.783 | S. cerevisiae deletion strains, locus YHR200W, strain rpn10, stronger effect = lower value 0.883 | S. cerevisiae deletion strains, locus YIL066C, strain RNR3, stronger effect = lower value 0.733 | S. cerevisiae deletion strains, locus YJL187C, strain SWE1 (second series), stronger effect = lower value 0.837 | S. cerevisiae deletion strains, locus YJR043C, strain POL32, stronger effect = lower value 0.747 | S. cerevisiae deletion strains, locus YKR001C, strain vps1, stronger effect = lower value 0.88 | S. cerevisiae deletion strains, locus YLR058C, strain SHM2, stronger effect = lower value 0.863 | S. cerevisiae deletion strains, locus YLR330W, strain CHS5, stronger effect = lower value 0.827 | S. cerevisiae deletion strains, locus YLR342W, strain FKS1 (second series), stronger effect = lower value 0.785 | S. cerevisiae deletion strains, locus YLR371W, strain rom2, stronger effect = lower value 0.86 | S. cerevisiae deletion strains, locus YLR418C, strain cdc73, stronger effect = lower value 0.705 | S. cerevisiae deletion strains, locus YML016C, strain PPZ1, stronger effect = lower value 0.846 | S. cerevisiae deletion strains, locus YMR223W, strain ubp8, stronger effect = lower value 0.877 | S. cerevisiae deletion strains, locus YNL067W, strain RPL9B, stronger effect = lower value 0.829 | S. cerevisiae deletion strains, locus YNL153C, strain GIM3, stronger effect = lower value 0.843 | S. cerevisiae deletion strains, locus YNL233W, strain BNI4, stronger effect = lower value 0.796 | S. cerevisiae deletion strains, locus YNL307C, strain MCK1, stronger effect = lower value 0.844 | S. cerevisiae deletion strains, locus YNL322C, strain KRE1, stronger effect = lower value 0.823 | S. cerevisiae deletion strains, locus YOL006C, strain TOP1, stronger effect = lower value 0.449 | S. cerevisiae deletion strains, locus YOR061W, strain CKA2, stronger effect = lower value 0.848 | S. cerevisiae deletion strains, locus YOR069W, strain VPS5, stronger effect = lower value 0.834 | S. cerevisiae deletion strains, locus YPR163C, strain tif3, stronger effect = lower value 0.837 | S. cerevisiae deletion strains, locus YPR167C, strain met16, stronger effect = lower value 0.871 | S. cerevisiae deletion strains, strain wtn01, stronger effect = lower value 0.849 | S. cerevisiae strains, strain wild type, stronger effect = lower value 0.663
inactive: S. cerevisiae deletion strains, locus YBR021W, strain FUR4, stronger effect = lower value 0.908 | S. cerevisiae deletion strains, locus YBR229C, strain ROT2, stronger effect = lower value 0.985 | S. cerevisiae deletion strains, locus YCL029C, strain bik1, stronger effect = lower value 0.962 | S. cerevisiae deletion strains, locus YDL101C, strain DUN1, stronger effect = lower value 0.918 | S. cerevisiae deletion strains, locus YDL185W, strain tfp1, stronger effect = lower value 0.968 | S. cerevisiae deletion strains, locus YDR101C, strain arx1, stronger effect = lower value 0.958 | S. cerevisiae deletion strains, locus YDR150W, strain NUM1, stronger effect = lower value 0.911 | S. cerevisiae deletion strains, locus YDR388W, stronger effect = lower value 0.954 | S. cerevisiae deletion strains, locus YER110C, stronger effect = lower value 1 | S. cerevisiae deletion strains, locus YER155C, strain BEM2, stronger effect = lower value 0.946 | S. cerevisiae deletion strains, locus YGL078C, strain dbp3, stronger effect = lower value 0.937 | S. cerevisiae deletion strains, locus YGR252W, strain gcn5, stronger effect = lower value 0.81 | S. cerevisiae deletion strains, locus YHR079C, strain IRE1 (second series), stronger effect = lower value 0.967 | S. cerevisiae deletion strains, locus YHR079C, strain IRE1, stronger effect = lower value 1.01 | S. cerevisiae deletion strains, locus YHR094C, strain hxt1, stronger effect = lower value 1 | S. cerevisiae deletion strains, locus YIL073C, strain SPO22, stronger effect = lower value 0.685 | S. cerevisiae deletion strains, locus YIL125W, strain kgd1, stronger effect = lower value 1 | S. cerevisiae deletion strains, locus YIR030C, strain dcg1, stronger effect = lower value 0.979 | S. cerevisiae deletion strains, locus YJL134W, strain LCB3, stronger effect = lower value 0.981 | S. cerevisiae deletion strains, locus YJL168C, strain set2, stronger effect = lower value 0.993 | S. cerevisiae deletion strains, locus YJR066W, strain TOR1, stronger effect = lower value 0.95 | S. cerevisiae deletion strains, locus YKL009W, strain mrt4, stronger effect = lower value 0.922 | S. cerevisiae deletion strains, locus YKL068W, stronger effect = lower value 1.02 | S. cerevisiae deletion strains, locus YKL085W, strain MDH1 (second series), stronger effect = lower value 0.996 | S. cerevisiae deletion strains, locus YKL085W, strain MDH1, stronger effect = lower value 0.996 | S. cerevisiae deletion strains, locus YLR039C, strain RIC1, stronger effect = lower value 0.86 | S. cerevisiae deletion strains, locus YLR102C, strain apc9, stronger effect = lower value 0.998 | S. cerevisiae deletion strains, locus YLR113W, strain HOG1, stronger effect = lower value 1.02 | S. cerevisiae deletion strains, locus YLR262C, strain YPT6, stronger effect = lower value 0.857 | S. cerevisiae deletion strains, locus YLR268W, strain sec22, stronger effect = lower value 0.903 | S. cerevisiae deletion strains, locus YML032C, strain rad52, stronger effect = lower value 0.956 | S. cerevisiae deletion strains, locus YML124C, strain tub3, stronger effect = lower value 0.964 | S. cerevisiae deletion strains, locus YMR078C, strain ctf18, stronger effect = lower value 1.01 | S. cerevisiae deletion strains, locus YMR263W, strain SAP30, stronger effect = lower value 0.893 | S. cerevisiae deletion strains, locus YMR307W, strain GAS1, stronger effect = lower value 0.736 | S. cerevisiae deletion strains, locus YNL183C, strain NPR1, stronger effect = lower value 0.972 | S. cerevisiae deletion strains, locus YNL250W, strain rad50, stronger effect = lower value 0.945 | S. cerevisiae deletion strains, locus YNL271C, strain bni1, stronger effect = lower value 0.979 | S. cerevisiae deletion strains, locus YNL298W, strain CLA4, stronger effect = lower value 0.989 | S. cerevisiae deletion strains, locus YNR052C, strain pop2, stronger effect = lower value 0.951 | S. cerevisiae deletion strains, locus YOL012C, strain htz1 0.39 | S. cerevisiae deletion strains, locus YOL147C, strain pex11, stronger effect = lower value 0.955 | S. cerevisiae deletion strains, locus YOR136W, strain idh2, stronger effect = lower value 0.97 | S. cerevisiae deletion strains, locus YOR144C, strain elg1, stronger effect = lower value 0.988 | S. cerevisiae deletion strains, locus YOR184W, strain ser1, stronger effect = lower value 0.896 | S. cerevisiae deletion strains, locus YOR231W, strain MKK1, stronger effect = lower value 1.02 | S. cerevisiae deletion strains, locus YOR316C, strain cot1, stronger effect = lower value 0.996 | S. cerevisiae deletion strains, locus YPL241C, strain CIN2, stronger effect = lower value 0.974 | S. cerevisiae deletion strains, locus YPL256C, strain CLN2, stronger effect = lower value 1 | S. cerevisiae deletion strains, locus YPR119W, strain clb2, stronger effect = lower value 1 | S. cerevisiae deletion strains, locus YPR141C, strain kar3, stronger effect = lower value 1.01
0.808 (active) and 1.01 (inactive): S. cerevisiae deletion strains, locus YHR030C, strain SLT2, stronger effect = lower value

From PubChem BioAssay AID1159580 (chemical genetic matrix, 2015)
